Experimental findings from article PMC4336329 (PLoS ONE, 2015) are described below.

Among all 310,000 compounds or so, about 2,200 (0.71%) showed an effect of 50% or more. The effect is printed as a negative number. The full list was thinned out, with strong results kept by preference.

human ether-à-go-go-related gene (hERG) potassium channel, sequence (Q12809 whole entry, looked up): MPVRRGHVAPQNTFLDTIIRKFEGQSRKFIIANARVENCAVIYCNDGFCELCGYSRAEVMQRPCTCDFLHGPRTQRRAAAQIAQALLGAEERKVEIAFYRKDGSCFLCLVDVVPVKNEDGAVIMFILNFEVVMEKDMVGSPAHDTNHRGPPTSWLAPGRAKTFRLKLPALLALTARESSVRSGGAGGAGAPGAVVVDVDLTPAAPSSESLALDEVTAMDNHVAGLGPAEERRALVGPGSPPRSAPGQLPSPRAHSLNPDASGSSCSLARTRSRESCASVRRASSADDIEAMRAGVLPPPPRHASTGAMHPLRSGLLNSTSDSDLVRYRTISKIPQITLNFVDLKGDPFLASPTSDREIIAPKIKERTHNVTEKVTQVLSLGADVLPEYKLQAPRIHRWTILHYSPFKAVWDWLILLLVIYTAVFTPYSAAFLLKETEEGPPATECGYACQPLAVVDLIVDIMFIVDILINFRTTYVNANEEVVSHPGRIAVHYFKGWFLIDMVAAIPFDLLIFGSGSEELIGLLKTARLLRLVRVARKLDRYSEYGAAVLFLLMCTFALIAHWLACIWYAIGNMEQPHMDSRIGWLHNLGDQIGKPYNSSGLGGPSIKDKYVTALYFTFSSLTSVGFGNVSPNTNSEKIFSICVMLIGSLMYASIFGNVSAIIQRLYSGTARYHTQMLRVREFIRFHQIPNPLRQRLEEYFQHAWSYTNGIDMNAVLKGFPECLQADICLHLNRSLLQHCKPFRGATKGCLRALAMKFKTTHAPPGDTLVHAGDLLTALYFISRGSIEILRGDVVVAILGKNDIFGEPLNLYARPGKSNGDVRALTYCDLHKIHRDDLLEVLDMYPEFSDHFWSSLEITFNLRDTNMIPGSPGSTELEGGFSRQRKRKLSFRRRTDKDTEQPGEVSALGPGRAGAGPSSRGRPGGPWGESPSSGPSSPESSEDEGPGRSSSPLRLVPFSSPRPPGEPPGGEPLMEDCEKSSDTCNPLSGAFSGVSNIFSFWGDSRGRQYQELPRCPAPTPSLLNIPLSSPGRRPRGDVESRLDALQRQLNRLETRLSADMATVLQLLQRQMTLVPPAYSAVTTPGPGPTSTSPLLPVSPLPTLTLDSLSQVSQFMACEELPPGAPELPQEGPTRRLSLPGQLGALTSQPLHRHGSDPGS

This assay concerns the target human ether-à-go-go-related gene (hERG) potassium channel (human, UniProt Q12809). Nature of the assay: primary screen, population patch clamp on CHO cells stably expressing hERG; higher = less effect of the substance.
Regarding `C[C@@H](C(=O)Nc1ccc2ccccc2c1)[C@H]1C[C@]1(C)[C@H](NS(=O)(=O)c1ccc(-c2ccccc2)cc1)c1ccccc1`, the “hERG current change (%, negative = inhibition) at 1uM” value was -8.41%.

As to `Fc1ccc(NC(=S)NCCN2CCOCC2)c(F)c1F`, the “hERG current change (%, negative = inhibition) at 1uM” value was 12.2%. The same measure for `Cc1ccc(S(=O)(=O)N2CCN(c3ccc([N+](=O)[O-])c4cccnc34)CC2)cc1`: 7.53%. In the case of `CN1/C(=C\C(=O)c2ccco2)C(C)(C)c2ccccc21` it was 4.59%; in that of `Br.N=C1c2ccccc2CN1NC(=O)C1CC1`, 7.71%; in that of `CC(C)(C)NC(=O)CSc1nccn1Cc1ccccc1`, 5.85%. In the case of `CCC(=O)N(CCCN(C)C)c1nc(-c2cc(OC)ccc2OC)cs1.Cl` it was -8.76%; in that of `Fc1cccc(Cl)c1Cn1nnc2c(N3CCC4(CC3)OCCO4)ncnc21`, 13.7%.

For `COc1ccc(-c2oc3cccnc3c2C#CC2(O)CCCCC2)cc1`, the “hERG current change (%, negative = inhibition) at 1uM” value is 6.61%. The same measure for `O=C(O)CCC(=O)Nc1sc2c(c1C(=O)NCc1ccccc1)CCCC2`: 0.699%; for `C[C@@H](CN1CCC(Cc2ccccc2)CC1)[C@@H](O)c1ccc(O)cc1.Cl`: -60.5%; for `O=C(Cn1nc(-c2ccccc2)c2ccccc2c1=O)Nc1ccc2c(c1)nc1n2CCOC1`: 13.3%. Regarding `COc1ccc(Cc2nnc(NC(=O)Nc3ccccc3F)s2)cc1`, the “hERG current change (%, negative = inhibition) at 1uM” value came to 15.2%. In the case of `OCCC1CN(Cc2cccc(-c3ccco3)c2)CCN1Cc1ccsc1` (stereo not shown) it was -17.3%; in that of `COc1ccc(CCN(C)Cc2ccc(F)cc2F)cc1OC`, -2.08%.

In the case of `COc1ccc(OCC(=O)N2CCN(C(=O)c3ccc([N+](=O)[O-])cc3)CC2)cc1`, the “hERG current change (%, negative = inhibition) at 1uM” value was -43.2%.

As for `O=C(CN1CCN(Cc2ccccc2)CC1)Nc1ccccc1-c1ccccc1`, the “hERG current change (%, negative = inhibition) at 1uM” value is on record as -39.6%. For `COc1ccc(C(=O)CN2C(=O)NC(C)(c3ccccc3)C2=O)cc1OC` (stereo not shown), the “hERG current change (%, negative = inhibition) at 1uM” value is given as 3.32%. As for `COc1ccc(N2CCN(C(=O)C3CCCN(S(=O)(=O)c4ccc(F)cc4)C3)CC2)cc1` (stereo not shown), the “hERG current change (%, negative = inhibition) at 1uM” value is listed as -7.16%. In the case of `O=C1Nc2ccc(Cl)cc2/C1=C/C1CC=CCC1` (stereo not shown) it was 7.83%; in that of `CN(C)C=NC(=O)/C(C#N)=C1\CCc2ccccc2N1`, 0.195%.

As for `CC(=O)NC(NC(C)=O)c1ccc(Br)cc1`, the “hERG current change (%, negative = inhibition) at 1uM” value is on record as -1.9%. In the case of `O=C(c1sc2cc(Cl)ccc2c1Cl)N1CCN(CCc2ccccn2)CC1` it was -36.6%. The same measure for `O=C(CN1CCCC1)Nc1ccc(OCc2ccccc2)cc1`: 8%; for `O=C(CCc1ccccc1)Nc1sc2c(c1C(=O)O)CCCC2`: 20.1%; for `Cc1cc(C(=O)NC2=NCCS2)cs1`: -13%. Regarding `O=S(=O)(c1ccccc1)N1CCN(C2CCN(Cc3ccccc3)CC2)CC1`, the “hERG current change (%, negative = inhibition) at 1uM” value was -64.1%. Consider `O=C(COC(=O)c1cc[n+]([O-])cc1)Nc1cc([N+](=O)[O-])ccc1Cl`, for which the “hERG current change (%, negative = inhibition) at 1uM” value was 13.7%. The same measure for `CCC(C)N(CCNC(=O)CC1Oc2ccccc2NC1=O)C1CCCCC1` (stereo not shown): -35.6%; for `O=C1CC2(CCN(C(=O)C3CC(=O)N(c4ccc(F)cc4)C3)CC2)Oc2ccccc21` (stereo not shown): -73.6%. In the case of `Cc1nc2sccn2c(=O)c1CCN1CCC(=C(c2ccc(F)cc2)c2ccc(F)cc2)CC1` it was -65%; in that of `CCOC(=O)Cc1nc2ccccc2o1`, 9.03%; in that of `O=[N+]([O-])c1ccc(N2CCN(c3ccccc3Cl)CC2)cn1`, -10%. The same measure for `Cc1nn(C)c(C(=O)N2CCc3ccccc32)c1Br`: 4.79%; for `CN1C2CCC1CC(NC(=O)c1ccc([N+](=O)[O-])cc1)C2` (stereo not shown): 12.1%; for `CCOC(=O)N1CCN(Cc2nc(N)nc(Nc3ccc(Oc4ccccc4)cc3)n2)CC1`: -36.8%. As for `Cc1ccc2oc(C(=O)NCC3CCOCC3)c(C)c2c1`, the “hERG current change (%, negative = inhibition) at 1uM” value was determined as 10.3%. The same measure for `CCn1c(SCC(=O)c2cc(C)n(-c3ccc(C(=O)OC)cc3)c2C)nnc1-c1cccnc1`: 1.88%; for `O=C(O)C(=O)O.c1ccc(COc2ccc(OCCCCN3CCCCC3)cc2)cc1`: -46.8%; for `Cc1cc(C)nc(SCCC(=O)N(C)C)n1`: 11%. Take `CC(C)N(CCNC(=O)COc1ccc2oc3c(c2c1)CCCC3)C(C)C`: the “hERG current change (%, negative = inhibition) at 1uM” value is given as -52.7%. The same measure for `COC(=O)c1cc(NC(=O)Cc2ccc(OC)cc2)cc(C(=O)OC)c1`: 14.7%; for `CCOC(=O)c1[nH]c2ccc(OCC)cc2c1NC(=O)CN1CCN(c2ccccc2)CC1`: 15.9%; for `OCCC1CN(Cc2cccn2-c2nccs2)CCN1CCc1ccccc1` (stereo not shown): -57.1%. In the case of `CC(C)C(=O)Nc1cccc(NC(=O)c2cccnc2)c1` it was -1.01%; in that of `Cc1c(N(C)C)nc2ccccc2c1N.O=C(O)C(=O)O`, -8.8%.

With `Cc1ccc(NC(=O)c2cc(NC(=O)C3CC=CCC3C(=O)O)ccc2N2CCOCC2)cc1Cl` (stereo not shown), the “hERG current change (%, negative = inhibition) at 1uM” value was 5.76%. For `CCNC(=O)c1cc2c(=O)n3cccc(C)c3nc2n(CCc2ccccc2)c1=N`, the “hERG current change (%, negative = inhibition) at 1uM” value was -90.7%. The same measure for `CC1(C)Cc2c(cnn2-c2cccc(F)c2)C(NC(=O)c2csnn2)C1` (stereo not shown): -85%; for `CCOC(=O)C1(CCc2ccccc2)CCN(Cc2ccc(NC(C)=O)cc2)CC1`: -72.5%; for `S=C(Nc1ccccc1)Nc1ccc(Br)cc1`: 14.5%. `Cc1ccc(NC(=O)CCc2ccc(C)o2)cc1`: the “hERG current change (%, negative = inhibition) at 1uM” value is reported as 7.21%.

On to `Cc1cccc(CSc2nnc(-c3ccccn3)n2N)c1`, for which the “hERG current change (%, negative = inhibition) at 1uM” value is recorded as 9.76%.

Consider `CSc1ccc(CN2CCN(Cc3ccc([N+](=O)[O-])cc3)CC2)cc1.O=C(O)C(=O)O`, for which the “hERG current change (%, negative = inhibition) at 1uM” value is recorded as -70.5%. The same measure for `Cc1cc(/C([O-])=C(/C(=S)Nc2ccc(F)cc2)[n+]2ccccc2)c(C)n1-c1ccc(F)cc1`: -1.77%; for `COc1ccc(CCn2c(=N)c(C(=O)NC3CCCC3)cc3c(=O)n4cccc(C)c4nc32)cc1`: -79.9%. The same measure for `COCCn1c(SCC(=O)N2CCC(C)CC2)nc2ccccc2c1=O`: -57.9%; for `CN1CCN(CC(=O)Nc2ccc([N+](=O)[O-])cc2C(=O)c2ccccc2)CC1`: -91.5%. `COc1ccc(NC2CCCN(C(=O)c3cccs3)C2)cc1` (stereo not shown): the “hERG current change (%, negative = inhibition) at 1uM” value is 12.5%.

On to `Cc1nn2cc(-c3ccc(Cl)cc3)cnc2c1Cl`, for which the “hERG current change (%, negative = inhibition) at 1uM” value came out at 13.1%. The same measure for `CCCCCCCNC1=CC(=O)CC(c2ccco2)C1` (stereo not shown): -77.6%; for `COc1cc(SC)ccc1C(=O)N1CCc2ccccc21`: 13.9%; for `CCCCc1cc(=O)oc2c(C)c(OCC(=O)NCCN3CCOCC3)ccc12`: -77.1%. The same measure for `CCOc1ccc(NC(=O)CN2CCN(Cc3c(F)cccc3F)CC2)cc1`: -50.7%; for `COc1ccccc1N1CCN(C(=O)c2cn(C)c3ccc(S(=O)(=O)N4CCOCC4)cc3c2=O)CC1`: 13.1%; for `O=c1[nH]c(=O)n(CCC2=CCCCC2)c(O)c1C=NCc1cccnc1`: 9.06%. The same measure for `COc1ccc2c(c1)CCc1c(C(=O)N3CCCCCC3)noc1-2`: -1.37%.
